Consider 14 molecules from PubChem BioAssay (Tox21).

Inconclusive results are not listed. A number with no mark means an inactive call. The source made the active and inactive calls. Unless noted, calls follow the shape of the dose curve; as a rule, active = well fitted curve in the direction sought with a large enough effect in the repeat runs; inconclusive = weak or mixed curves; inactive = no such curve, though single readings can be large; an effect the other way counts as inactive or inconclusive.

The nature of assay [1]: qHTS assay to identify small molecule antagonists of the retinoid acid receptor (RAR) signaling pathway - cell viability counter screen (AID 1159551). Also: nearly all actives have a fitted effect of over 35% in size. Summed up: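 Seed C3RL4 cells; next day add compound, then retinol to 1 uM final; incubate 6 h at 37 C; add CellTiter-Glo; read luminescence after 30 min at RT.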
A general note: Quantitative high-throughput screening tests each substance at several concentrations.

Assay [2] is described as follows: qHTS assay to identify small molecule antagonists of the estrogen related receptor (ERR) signaling pathway from Tox21 library - cell viability counter screen (AID 1224834). Also: nearly all actives have a fitted effect of over 30% in size. Also: potency is read from the fitted curve at half-maximal effect. Summed up:
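CellTiter-Fluor fluorescence measured; ERR cells; 17.5 h compound incubation at 37 C; 30 min reagent step.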

Assay [3] deals with Luciferin 4-monooxygenase (Photinus pyralis) (UniProt P08659). Description: qHTS assay to identify small molecule inhibitors of firefly luciferase (AID 1224835). Also: nearly all actives have a fitted effect of over 25% in size. Also: potency is read from the fitted curve at half-maximal effect. Summed up:
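Inhibition of purified Photinus luciferase is measured by luminescence. Substrate levels (D-luciferin, ATP) sit at their KM values. Each compound is tested in a concentration series.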

Assay [4] can be described thus: qHTS assay to identify small molecule agonists of the constitutive androstane receptor (CAR) signaling pathway - cell viability counter screen (AID 1224836). Also: series mostly up to about 92 µM; nearly all actives have a fitted effect of over 45% in size. Summed up: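 Double-stable HepG2 hepatoma cells (hCAR plus CYP2B6-2.2kb) are treated for 23 h at 37 C with test compounds in 15-point concentration series. PK11195 at 0.75 uM final is co-added. Cell viability is quantified by CellTiter-Fluor.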

Assay [5] is described as follows: qHTS assay to identify small molecule antagonists of the constitutive androstane receptor (CAR) signaling pathway - cell viability counter screen (AID 1224837). Also: nearly all actives have a fitted effect of over 45% in size. Also: potency is read from the fitted curve at half-maximal effect. In outline:
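Using CellTiter-Fluor, viability is scored in HepG2 cells stably carrying hCAR and a 2.2kb CYP2B6 reporter after 23 hr compound exposure across 15 concentrations, with CITCO present at 50 nM.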

In assay [6] the target is Nuclear receptor subfamily 1 group I member 3 (Homo sapiens) (UniProt Q14994). Put plainly: qHTS assay to identify small molecule antagonists of the constitutive androstane receptor (CAR) signaling pathway (AID 1224838).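 Also: HepG2 cells stably expressing hCAR with CYP2B6 luciferase reporter stimulated by CITCO; nearly all actives have a fitted effect of over 40% in size.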 Summed up: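 Reporter luminescence was quantified after 24 h exposure of hCAR/CYP2B6-2.2kb double-stable HepG2 cells to compounds at 15 concentrations in the presence of 50 nM CITCO final.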
Nuclear receptor subfamily 1 group I member 3 (Homo sapiens), sequence (Q14994 whole entry, looked up): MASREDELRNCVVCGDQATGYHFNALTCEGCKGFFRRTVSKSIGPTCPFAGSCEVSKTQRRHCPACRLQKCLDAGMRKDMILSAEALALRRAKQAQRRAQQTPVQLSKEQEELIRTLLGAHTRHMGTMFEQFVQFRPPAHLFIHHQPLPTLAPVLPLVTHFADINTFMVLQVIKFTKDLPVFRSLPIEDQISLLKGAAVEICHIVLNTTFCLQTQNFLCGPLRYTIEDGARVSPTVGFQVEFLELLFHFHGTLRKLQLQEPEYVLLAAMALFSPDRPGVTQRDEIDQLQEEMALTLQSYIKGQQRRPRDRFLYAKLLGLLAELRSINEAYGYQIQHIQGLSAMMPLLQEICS

The target is the same in assay [7]. Description: qHTS assay to identify small molecule agonists of the constitutive androstane receptor (CAR) signaling pathway (AID 1224839).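 Also: HepG2 cells stably carrying human CAR and a CYP2B6 luciferase reporter; series mostly up to about 92 µM; nearly all actives have a fitted effect of over 15% in size.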 In outline:
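Readout: firefly luciferase luminescence via ONE-Glo. System: HepG2 double-stable for hCAR and CYP2B6-2.2kb. Conditions: 15-point compound titration, PK11195 at 0.75 uM final, 24 h incubation.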

Assay [8] is described as follows: qHTS assay to identify small molecule antagonists of the estrogen related receptor signaling pathway with the pleiotropic PPARgamma coactivator (PGC) from Tox21 10K library - cell viability counter screen (AID 1224840; active = well fitted cell-killing curve with a large enough effect in the repeat runs, not every such curve was filed as active; also: nearly all actives have a fitted effect of over 40% in size). In outline:
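Here the PGC/ERR cells serve as a cytotoxicity control: they are exposed to compounds for 17.5 hours at 37 C, and live-cell signal is quantified using CellTiter-Fluor fluorescence.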

Assay [9] is described as follows: qHTS assay to identify small molecule antagonists of the estrogen related receptor signaling pathway with the pleiotropic PPARgamma coactivator (PGC) from Tox21 10K library (AID 1224841; call rule not given here; also: series mostly up to about 92 µM; actives are mostly falling curves and most rising ones were filed inactive; nearly all actives have a fitted effect of over 50% in size). In outline:
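Each well held 2,000 PGC/ERR cells, pre-incubated six hours (37 C, 5% CO2). Test substances in DMSO were added by pin tool and left for 18 h at 37 C before luciferase detection by One-Glo.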

The nature of assay [10]: qHTS assay to identify small molecule agonists of the estrogen related receptor signaling pathway with the pleiotropic PPARgamma coactivator (PGC) from Tox21 10K library (AID 1224842). Also: nearly all actives have a fitted effect of over 15% in size. Also: potency is read from the fitted curve at half-maximal effect. Summed up:
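Luminescence from One-Glo (30 min, room temperature) measured after PGC/ERR cells had 18 h at 37 C with pinned compound (23 nL in DMSO). Cells had been seeded at 2,000 per well and pre-incubated 6 h.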

For assay [11], the target named is Thyrotropin receptor (Homo sapiens) (UniProt P16473). Put plainly: qHTS assay to identify small molecule agonists of the thyroid stimulating hormone receptor (TSHR) signaling pathway (AID 1224843; calls by dose curve; also: nearly all actives have a fitted effect of over 45% in size). In outline:
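HEK293 cells stably bearing the thyrotropin receptor were plated at 800 cells/well and challenged with compound (30 min, RT). Accumulated cAMP was quantified via cAMP-d2 competing for cryptate-tagged antibody.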

Assay [12] is described as follows: qHTS assay to identify small molecule agonists of the retinoic acid receptor (RAR) signaling pathway (AID 1159553). Also: potency is read from the fitted curve at half-maximal effect. Summed up: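 Activation of retinol signaling was monitored via a RARE luciferase reporter in C3RL4 cells. After 6 hr compound treatment at 37 C, detection reagent was added for 30 min at room temperature before luminescence reading.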
Assay [13] is described as follows: qHTS assay to identify small molecule antagonists of the retinoic acid receptor (RAR) signaling pathway (AID 1159552; also: nearly all actives have a fitted effect of over 50% in size). In outline: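 Antagonism of retinol-induced RARE reporter activity was measured in C3RL4 cells. Exposure to compounds and 1 uM final retinol lasted 6 hr at 37 C, with luminescence as endpoint.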

Thyrotropin receptor (Homo sapiens), sequence (P16473 whole entry, looked up): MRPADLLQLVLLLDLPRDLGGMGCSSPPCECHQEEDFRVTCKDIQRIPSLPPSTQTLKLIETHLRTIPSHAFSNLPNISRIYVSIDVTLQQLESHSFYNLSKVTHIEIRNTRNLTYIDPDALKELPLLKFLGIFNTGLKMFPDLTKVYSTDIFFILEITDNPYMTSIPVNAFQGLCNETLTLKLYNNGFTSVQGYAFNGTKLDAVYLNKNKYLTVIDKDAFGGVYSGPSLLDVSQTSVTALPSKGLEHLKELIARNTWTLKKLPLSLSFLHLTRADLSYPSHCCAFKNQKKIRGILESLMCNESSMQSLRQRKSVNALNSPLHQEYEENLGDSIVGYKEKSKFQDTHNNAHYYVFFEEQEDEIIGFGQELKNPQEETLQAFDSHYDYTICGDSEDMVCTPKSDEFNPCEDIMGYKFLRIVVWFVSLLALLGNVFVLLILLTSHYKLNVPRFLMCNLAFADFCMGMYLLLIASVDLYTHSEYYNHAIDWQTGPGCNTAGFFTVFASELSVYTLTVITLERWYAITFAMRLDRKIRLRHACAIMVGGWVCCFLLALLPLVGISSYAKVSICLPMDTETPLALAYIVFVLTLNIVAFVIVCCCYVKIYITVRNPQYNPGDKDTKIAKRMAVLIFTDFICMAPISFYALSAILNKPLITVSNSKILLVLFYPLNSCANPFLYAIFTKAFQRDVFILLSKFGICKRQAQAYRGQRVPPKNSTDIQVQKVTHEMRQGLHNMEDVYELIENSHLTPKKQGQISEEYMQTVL
Luciferin 4-monooxygenase (Photinus pyralis), sequence (P08659 whole entry, looked up): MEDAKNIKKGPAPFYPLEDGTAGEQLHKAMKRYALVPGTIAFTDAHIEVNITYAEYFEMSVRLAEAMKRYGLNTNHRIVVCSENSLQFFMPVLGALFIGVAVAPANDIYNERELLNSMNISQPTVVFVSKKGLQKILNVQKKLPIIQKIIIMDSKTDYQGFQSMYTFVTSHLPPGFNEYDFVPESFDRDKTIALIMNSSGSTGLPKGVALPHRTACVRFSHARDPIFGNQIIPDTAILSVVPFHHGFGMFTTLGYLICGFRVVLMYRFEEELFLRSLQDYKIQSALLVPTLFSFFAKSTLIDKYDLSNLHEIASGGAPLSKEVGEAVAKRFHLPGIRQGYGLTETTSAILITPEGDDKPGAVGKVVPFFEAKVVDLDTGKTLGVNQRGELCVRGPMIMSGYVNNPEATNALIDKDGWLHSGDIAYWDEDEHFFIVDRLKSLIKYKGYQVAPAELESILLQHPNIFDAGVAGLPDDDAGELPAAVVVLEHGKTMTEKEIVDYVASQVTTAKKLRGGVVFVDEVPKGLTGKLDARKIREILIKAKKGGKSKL

Turning to `COC(=O)C(C)=O`, the Potency result in assay [1], in assay [2], in assay [3], in assay [4], in [5] and in assay [6] was “inactive” each time. Also, the Potency entry in assay [7], in assay [8], in assay [9], in assay [10] and in assay [11] was “inactive” in each case.

Take `CC[C@H](C)[C@@H](C(=O)O)n1sc2ccccc2c1=O`: the Potency result in assay [1], in assay [12], in assay [2], in assay [4], in assay [5] and in assay [6] was “inactive” each time. Also, the Potency entry in [7] and in assay [8] was “inactive” in each case. The Potency in [3] is 17.8 µM (active).

Turning to `O=C1c2cccc(O)c2C(=O)c2c(O)cc(CO)cc21`, the Potency entry in [1], in assay [13], in assay [3], in assay [4], in assay [5] and in assay [6] was “inactive” in each case. Besides, the Potency entry in [7], in [8], in assay [9], in assay [10] and in [11] was “inactive” throughout.

Regarding `O=C(O)Cc1sc(-c2ccccc2)nc1-c1ccc(Cl)cc1`, the Potency result in [1], in assay [13], in [12], in assay [2], in assay [5] and in [8] was “inactive” in each case. The Potency result in assay [9], in [10] and in assay [11] was “inactive” throughout.

`Oc1ccc(Cc2ccccc2)cc1`: the Potency result in [1], in assay [13], in assay [12], in [4], in assay [6] and in assay [8] was “inactive” throughout. Also, the Potency entry in [9] and in assay [11] was “inactive” in each case.

Take `CCCCC(CC)COCCCN` (configuration not stated): the Potency result in assay [1], in assay [13], in assay [12], in assay [2], in [4] and in [5] was “inactive” throughout. For the same molecule, the Potency result in assay [8], in [10] and in assay [11] was “inactive” in each case.

Take `O=C=NC1CCC(CC2CCC(N=C=O)CC2)CC1` (configuration not stated): the Potency result in assay [1], in assay [2], in assay [3], in assay [4], in [5] and in [6] was “inactive” throughout. The Potency result in assay [7] and in assay [11] was “inactive” in each case.

Take `CC[C@H](C)[C@H](N)C(=O)O`: the Potency result in assay [1], in [2], in assay [3], in assay [4], in assay [5] and in [6] was “inactive” each time. In addition, the Potency entry in [8], in [9], in assay [10] and in assay [11] was “inactive” each time.

Consider `CCN(CC)CCOc1ccc2c(c1)C(=O)c1cc(OCCN(CC)CC)ccc1-2`, for which the Potency entry in assay [1], in assay [13], in assay [9] and in assay [10] was “inactive” in each case. Moreover, the Potency in assay [2] is 11.9 µM (active); in assay [5], 23.7 µM (active).

With `CCN(CC)CCNC(C(=O)OCCC(C)C)c1ccccc1` (configuration not stated), the Potency entry in assay [1], in [3], in [4], in assay [5], in assay [7] and in assay [8] was “inactive” each time. Also, the Potency result in assay [9] and in assay [11] was “inactive” throughout.

Turning to `CNCC[C@@H](Oc1ccccc1C)c1ccccc1`, the Potency result in assay [1], in assay [12], in assay [2], in assay [3], in assay [4] and in assay [5] was “inactive” each time. Also, the Potency entry in assay [8], in assay [10] and in assay [11] was “inactive” throughout.

On to `Cc1ccc(O)c([C@H](CCN(C(C)C)C(C)C)c2ccccc2)c1`, for which the Potency entry in [1], in assay [13], in assay [12], in assay [2], in assay [4] and in [5] was “inactive” throughout. Besides, the Potency result in [6] and in assay [11] was “inactive” throughout.

Take `C1CCC2OC2C1` (configuration not stated): the Potency result in assay [1], in assay [13], in [12], in assay [2], in [4] and in [5] was “inactive” throughout. Further, the Potency result in assay [8] and in [11] was “inactive” throughout.

`O=C(CC(=O)c1ccccc1)c1ccccc1`: the Potency entry in assay [1], in assay [4], in assay [5], in assay [8], in assay [9] and in assay [11] was “inactive” each time. The Potency in [12] was 8.27 µM (active); in [10] it was 29.3 µM (active).
